Source: PubChem
Compounds with a hit are over-represented: about 11% of the library has one in this group of screens.
JMJD2A Tudor inh – qHTS Assay for Inhibitors of JMJD2A-Tudor Domain | AlphaScreen JMJD2A-Tudor / H3K4me3 peptide binding | Potency, µM (top dose mostly 114 µM), usual class: inhibitors | 4.4% of 390,000 active | AID 504339, 2011; further: nearly all actives have a fitted effect of over 50% in size
Target sequence (O75164 whole entry, looked up, the tested form may be a part): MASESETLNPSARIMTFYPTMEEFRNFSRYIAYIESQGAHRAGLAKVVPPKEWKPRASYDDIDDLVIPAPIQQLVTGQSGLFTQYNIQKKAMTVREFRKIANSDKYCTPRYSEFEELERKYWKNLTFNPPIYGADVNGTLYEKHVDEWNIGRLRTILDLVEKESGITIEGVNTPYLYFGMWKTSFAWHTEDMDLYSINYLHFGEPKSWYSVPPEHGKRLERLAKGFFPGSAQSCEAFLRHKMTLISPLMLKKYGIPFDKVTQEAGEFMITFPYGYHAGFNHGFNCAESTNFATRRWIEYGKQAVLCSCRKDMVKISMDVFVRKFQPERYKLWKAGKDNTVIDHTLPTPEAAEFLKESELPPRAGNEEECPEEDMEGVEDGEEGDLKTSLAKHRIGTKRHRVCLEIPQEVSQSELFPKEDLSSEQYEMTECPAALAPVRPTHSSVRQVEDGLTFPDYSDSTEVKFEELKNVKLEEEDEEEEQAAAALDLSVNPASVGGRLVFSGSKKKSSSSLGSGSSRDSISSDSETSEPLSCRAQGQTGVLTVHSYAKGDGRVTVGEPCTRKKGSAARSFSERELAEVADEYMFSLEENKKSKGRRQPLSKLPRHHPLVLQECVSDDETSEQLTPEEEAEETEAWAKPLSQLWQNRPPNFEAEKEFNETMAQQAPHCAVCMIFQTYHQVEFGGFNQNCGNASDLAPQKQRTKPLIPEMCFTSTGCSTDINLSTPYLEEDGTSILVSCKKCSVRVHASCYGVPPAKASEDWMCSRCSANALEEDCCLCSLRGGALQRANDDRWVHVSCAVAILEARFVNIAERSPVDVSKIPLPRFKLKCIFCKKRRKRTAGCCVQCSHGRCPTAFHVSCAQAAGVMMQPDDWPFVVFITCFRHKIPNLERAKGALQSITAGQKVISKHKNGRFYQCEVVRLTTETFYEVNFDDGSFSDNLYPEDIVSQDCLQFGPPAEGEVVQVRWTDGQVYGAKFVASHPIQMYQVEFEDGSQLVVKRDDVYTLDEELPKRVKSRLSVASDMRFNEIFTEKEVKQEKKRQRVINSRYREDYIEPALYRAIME
BAZ2B block – qHTS Assay for Inhibitors of BAZ2B; Potency, µM (top dose mostly 114 µM), hits mostly inhibitors; 4.4% of 360,000 active; AID 504333, 2011; AlphaScreen BAZ2B-H3K14Ac peptide displacement; Bromodomain adjacent to zinc finger domain protein 2B (Homo sapiens), Q9UIF8; further: nearly all actives have a fitted effect of over 60% in size
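AlphaScreen luminescence quantifies BAZ2B engagement of H3K14Ac peptide; the protein and biotinylated peptide are both at 50 nM final, buffer PBS pH 7.4 with 0.01% Tween-20, all steps at room temperature.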
L3MBTL1 block – qHTS Assay for the Inhibitors of L3MBTL1; AID 485360, 2010; AlphaScreen L3MBTL1–H3K9me1 peptide binding; Potency, µM (titrated, usually from 57.1 µM), usual class: inhibitors; Lethal(3)malignant brain tumor-like protein 1 (Homo sapiens), Q9Y468; 0.66% of 230,000 active; further: nearly all actives have a fitted effect of over 60% in size
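L3MBTL1 50 nM + b-AHA-H3(1-15)K9me1 75 nM, 30 min RT; compound added, 30 min RT; streptavidin donor/Ni-chelate acceptor beads 10 ug/mL each final, 30 min RT dark; AlphaScreen read.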
HP1b binding inh – HTS for Inhibitors of HP1-beta Chromodomain Interactions with Methylated Histone Tails. Chromobox protein homolog 1 (Homo sapiens), P83916. AlphaScreen HP1-beta / biotin-H3K9me3 peptide binding. Potency, µM (series often up to 114 µM), most hits filed as inhibitors. 0.56% of 390,000 active. AID 540317, 2011; further: nearly all actives have a fitted effect of over 70% in size
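AlphaScreen: HP1-beta (50 nM) preformed 30 min with biotin-H3(1-18)K9me3 peptide (50 nM) in PBS pH 7.4, 0.01% Tween-20. Compound added for 30 min at RT, then streptavidin donor/nickel chelate acceptor beads (10 ug/mL) for 30 min.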
G9a block – qHTS Assay for Inhibitors of Histone Lysine Methyltransferase G9a. G9a H3K9 monomethylation, AlphaScreen, 2 h. AID 504332, 2011. 8.8% of 350,000 active. Histone-lysine N-methyltransferase EHMT2 (Homo sapiens), Q96KQ7. Potency, µM (highest dose often 102 µM), hits mostly inhibitors; further: nearly all actives have a fitted effect of over 75% in size
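G9a (20 nM) was preincubated 15 min with compound, then reacted 2 h at room temperature with 500 nM biotin-H3K9 peptide and 20 µM SAM. Monomethyl-H3K9 detected by AlphaScreen using anti-H3K9me1 antibody.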
Each line names hits and unclear results; the compound was inactive in the other large screens. The call rests on the fitted dose curve; in most records, active means well fitted inhibition curve with a large enough effect; inconclusive means small, poorly fitted or top-dose-only effect; inactive means no such curve, though single readings can be large or run the other way.

Cc1cccc(NNC(=O)c2c(F)cccc2Cl)c1	G9a block 71µM
COc1cccc(-n2c(=O)[nH]cc(C(=O)Nc3ccc(NC(C)=O)cc3)c2=O)c1	G9a block 45µM
COc1ccc(OC)c(C2C(C#N)=C(N)N(N(C)C)C3=C2C(=O)CCC3)c1 (configuration not stated)	none (no result: L3MBTL1 block)
CN(Cc1ccccc1)C(=O)COC(=O)c1cc(NS(=O)(=O)c2cccs2)ccc1O	none (no result: BAZ2B block)
COc1ccc(N2CCN(C(=O)COC(=O)Cc3cccc(OC)c3)CC2)cc1	L3MBTL1 block inconclusive, G9a block 40µM
CCOc1cc(CN2CCN(S(=O)(=O)Cc3ccccc3)CC2)ccc1OC	none (no result: L3MBTL1 block)
S=C(NCCCN1CCOCC1)Nc1ccc(Cl)cc1	none
O=C1NCCN/C1=C\C(=O)c1ccccc1	BAZ2B block inconclusive (no result: L3MBTL1 block)
CCCCn1c(N)c(N(CCC(C)C)C(=O)C2CC(=O)N(c3cccc(SC)c3)C2)c(=O)[nH]c1=O (configuration not stated)	G9a block 14.1µM
COc1ccc(OC)c(NC(=O)c2nnn(CC(=O)Nc3ccc(C(C)C)cc3)c2N)c1	none (no result: L3MBTL1 block)
COc1ccc(-c2c(C(=O)O)nc3ccccc3c2C(=O)O)cc1	JMJD2A Tudor inh 25µM, G9a block inconclusive
COc1ccc(C)cc1NC(C)C(=O)NC(=O)NC1CCCCC1 (configuration not stated)	JMJD2A Tudor inh inconclusive, BAZ2B block inconclusive, L3MBTL1 block inconclusive, G9a block inconclusive
CC1=NN(c2ccccc2)C(=O)C1C(=O)c1ccccc1 (configuration not stated)	JMJD2A Tudor inh inconclusive, G9a block inconclusive
Nc1c(/C=C2/C=CC(=O)C(O)=C2)c(=O)nc2sc(CC(=O)N3CCOCC3)nn12	JMJD2A Tudor inh 20µM, HP1b binding inh inconclusive (no result: BAZ2B block, L3MBTL1 block, G9a block)
COc1ccccc1C(=O)Nc1ccc(-c2nnn(CC(=O)N3CCN(C(=O)c4ccco4)CC3)n2)cc1	G9a block inconclusive
CCCCCCCCNC(=S)NCCN1CCCCC1	JMJD2A Tudor inh 79.4µM, BAZ2B block inconclusive, HP1b binding inh inconclusive, G9a block 44.7µM
COc1ccc(C(=O)Nc2ccc(N3CCN(C(=O)c4cccs4)CC3)cc2)cc1Br	none (no result: L3MBTL1 block, G9a block)
COc1cc(NS(=O)(=O)c2ccc(NC(=S)NC(=O)c3ccco3)cc2)ncn1	G9a block 50µM
CC(C)(C)n1cnc2cc(NCc3ccccc3Cl)ccc21	JMJD2A Tudor inh 40µM, BAZ2B block 32µM, HP1b binding inh inconclusive, G9a block 16µM (no result: L3MBTL1 block)
O=C(COC(=O)c1ccc2ncsc2c1)Nc1cc(Cl)ccc1F	none
CC1Nc2ccc(C(=O)NC3CCCCC3)cc2NC1=O (configuration not stated)	G9a block 35µM (no result: L3MBTL1 block)
COc1ccc(Nc2nc3ccccc3c(=O)[nH]2)cc1	G9a block 79.4µM (no result: L3MBTL1 block)
O=C(CNC(=O)c1ccc(Br)o1)NCc1ccccc1Cl	none (no result: L3MBTL1 block)
CC(=O)NCCNc1nc(-c2ccccc2C)nc2ccccc12	none (no result: JMJD2A Tudor inh, BAZ2B block, L3MBTL1 block, HP1b binding inh)
COc1ccccc1Cn1c(=S)[nH]c2cc(C(=O)N3CCC(C(N)=O)CC3)ccc2c1=O	G9a block 79µM (no result: L3MBTL1 block)
CN(C)S(=O)(=O)c1cccc(NC(=O)c2ccc3c(c2)S(=O)(=O)N=C2CCCCCN23)c1	G9a block 32µM (no result: JMJD2A Tudor inh, HP1b binding inh)
Cc1cc(-c2n[nH]c(=S)n2-c2ccccc2)nn1C	JMJD2A Tudor inh 3.16µM, G9a block 8.91µM
CCCn1c(CCC(=O)Nc2cccc(C)c2C)nc2cccnc21	none (no result: L3MBTL1 block)
CC(=O)N/C(=C\c1ccc(F)cc1)C(=O)OC(C)C	none
Cc1ccc(SCC(=O)n2nc(C)cc2C)cc1	none
COC(=O)/C(=N\Nc1ccc(Cl)cc1)Sc1nnc(-c2ccc(OC)cc2)n1C	JMJD2A Tudor inh inconclusive, G9a block 3.16µM
CCOC(=O)c1c(C)oc2cc(Br)c(O)c(Br)c12	G9a block 6.3µM
Cc1ccc(NC(=O)c2ccncc2)cc1S(=O)(=O)N(C)C	L3MBTL1 block inconclusive, G9a block 50µM
COc1ccc(CN2CCCC(C(=O)N(C)Cc3ccccc3)C2)cc1OC (configuration not stated)	JMJD2A Tudor inh 0.89µM, BAZ2B block inconclusive, HP1b binding inh inconclusive, G9a block 10µM
O=C(Nc1nnc(C2CC2)o1)c1ccc(S(=O)(=O)N2CCCc3ccccc32)cc1	BAZ2B block 50µM
CCOC(=O)C1=C(CN2CCN(c3ccccc3F)CC2)NC(=O)NC1c1ccc(OC)cc1 (configuration not stated)	BAZ2B block inconclusive (no result: L3MBTL1 block)
COc1ccc(CN2CCC(N3CC(C)OC(C)C3)CC2)c(OC)c1 (configuration not stated)	JMJD2A Tudor inh 0.79µM, BAZ2B block 32µM, HP1b binding inh 40µM, G9a block 8.9µM (no result: L3MBTL1 block)
Cc1ccc(S(=O)(=O)CC(=O)Nc2nc(C(C)(C)C)cs2)cc1	G9a block 39.8µM (no result: L3MBTL1 block)
O=C(CCc1nc2ccccc2c(=O)[nH]1)OCC(=O)N1CCc2ccccc21	none (no result: L3MBTL1 block)
Cc1c(C(=O)NCCN(C)C)oc2c1-c1nn(Cc3cccc(Cl)c3)cc1CC2	none (no result: L3MBTL1 block)
Cc1ccc2c(c1)NC(=O)C(CC(=O)NCCCN1CCCC1)O2 (configuration not stated)	none (no result: L3MBTL1 block)
COC(=O)c1ccc(CCc2cc(O)ccc2O)cc1	JMJD2A Tudor inh 6.31µM, HP1b binding inh inconclusive (no result: BAZ2B block, L3MBTL1 block, G9a block)
CCCCOc1ccc(C2C(C(=O)c3cccs3)=C(O)C(=O)N2CCN2CCOCC2)cc1 (configuration not stated)	none (no result: G9a block)
N#CC1=C(N)Oc2cc(O)ccc2C1c1ccc(Br)s1 (configuration not stated)	JMJD2A Tudor inh inconclusive
C/C(CCc1oc2ccc(Cl)cc2c1-c1ccc(C)o1)=N\O	JMJD2A Tudor inh 89µM, BAZ2B block inconclusive, HP1b binding inh inconclusive, G9a block inconclusive
O=C(O)Cn1c(=S)sc2ccccc21	BAZ2B block 89µM, G9a block 71µM
CCCCCCC1CC(CCc2nc(=S)[nH][nH]2)C(=O)O1 (configuration not stated)	JMJD2A Tudor inh 32µM, G9a block 1.6µM
Cc1nn(CC(=O)NCC(C)c2ccccc2)c(=O)c2cc3ccccc3n12 (configuration not stated)	none (no result: L3MBTL1 block)
Cc1ccc(OCc2n[nH]c(=S)n2Cc2ccccc2)cc1	G9a block inconclusive
Cc1cc2ccccn2c1C(=O)c1ccccc1Br	G9a block inconclusive (no result: L3MBTL1 block)
NC(N)=N/N=C/c1ccc2cccc(OCc3ccccc3)c2n1	JMJD2A Tudor inh inconclusive
S=C(Nc1ccc2nsnc2c1)N1CCCCC1	G9a block 16µM
